# Measured values taken from PubChem BioAssay (Tox21).
# Records with an inconclusive call do not appear. Entries that show only a call come without a potency. A structure can be active in one record and inactive in another. Active and inactive are the calls of the source. Unless noted, the call rests on the fitted dose curve; in most records, active means well fitted curve in the direction sought with a large enough effect in the repeat runs; inconclusive means weak or mixed curves; inactive means no such curve, though single readings can be large; an effect the other way counts as inactive or inconclusive.
# What was measured:
# [1] = qHTS assay to identify small molecule agonists of the RXR signaling pathway - cell viability counter screen (AID 1159529);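 further: HEK 293T cells carrying an RXR-alpha UAS beta-lactamase reporter; series mostly up to about 77 µM; nearly all actives have a fitted effect of over 50% in size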
# Method in brief: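 Steps: seed RXR-alpha-UAS-bla HEK 293T cells in assay medium containing 2% charcoal-stripped FBS; incubate 5 hr; add compounds in DMSO; incubate 16 hr at 37 C; after the bla read, add CellTiter-Glo and read luminescence at 30 min.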
# [2] = qHTS assay to identify small molecule antagonists of the retinoid acid receptor (RAR) signaling pathway - cell viability counter screen (AID 1159551); further: nearly all actives have a fitted effect of over 35% in size
# Method in brief: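 In this counter screen, the RARE-luciferase line C3RL4 was exposed for 6 h at 37 C and 5% CO2 to compounds with retinol at 1 uM final. Cellular ATP, read by luminescence, served as the viability measure.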
# [3] = qHTS assay to identify small molecule antagonists of the retinoic acid receptor (RAR) signaling pathway (AID 1159552; further: nearly all actives have a fitted effect of over 50% in size)
# Method in brief: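 Retinol at 1 uM final stimulated RARE-luciferase expression in C3RL4 cells exposed to test compounds for 6 hr at 37 C. Reduced luminescence, read 30 min after detection reagent, indicated pathway antagonism.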
# [4] = qHTS assay to identify small molecule agonists of the retinoic acid receptor (RAR) signaling pathway (AID 1159553); further: potency means the concentration at half of the fitted maximal effect
# Method in brief: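 In this cell-based screen, 1,000 C3RL4 cells per well were cultured overnight, dosed with test chemicals in DMSO for 6 hr, and assessed for RARE luciferase luminescence.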
# [5] = qHTS assay to identify small molecule antagonists of the estrogen related receptor signaling pathway with the pleiotropic PPARgamma coactivator (PGC) cell viability counter screen (AID 1224822;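 further: series mostly up to about 46 µM; viability read after 17.5 h compound exposure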)
# Method in brief: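 17.5 h compound treatment of PGC/ERR cells at 37 C; readout CellTiter-Fluor fluorescence; run alongside the PGC/ERR antagonist screen to flag cytotoxic compounds.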
# [6] = qHTS assay to identify small molecule antagonists of the estrogen related receptor (ERR) signaling pathway (AID 1224819; further: series mostly up to about 46 µM; nearly all actives have a fitted effect of over 50% in size)
# Method in brief: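 Seed ERR cells 2,000/well; rest 6 h at 37 C/5% CO2; pin compounds in DMSO; incubate 18 h at 37 C; add One-Glo; wait 30 min at room temperature; measure luminescence.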
# [7] = qHTS assay to identify small molecule agonists of the estrogen related receptor (ERR) signaling pathway (AID 1224820)
# Text: National Center for Advancing Translational Sciences [NCATS]
# NIH Chemical Genomics Center [NCGC]
# U.S. Environmental Protection Agency [EPA]
# National Institutes of Environmental Health Sciences [NIEHS]
# National Toxicology Program [NTP]
# Estrogen related receptors (ERRs), the first orphan nuclear receptors discovered, play an important role in the control of cellular energy metabolism. ERRs are required for high-energy production in response to the environmental challenges. ERR-alpha was also identified as an adverse marker for breast cancer progression; ERR-alpha-positive tumors have a poor prognosis. To screen and to identify environmental compounds that perturb the ERR signaling pathways could provide valuable information for potential therapeutic or preventive measures in the treatment of metabolic disease. For identifying ERR agonists, ERR cell line (provided by NTP) has been used to screen LOPAC library.
# The ERR cells were dispensed at 2,000 cells/5 ul/well in 1536-well white plates using a Multidrop dispenser. After the assay plates were incubated at a 37 C/5% CO2 incubator for 6 hours, 23 nL of compounds dissolved in DMSO, positive and negative controls or DMSO only was transferred to the assay plate by a pin tool. The plates were incubated at 37 C for 18 hours. 4 ul/well of One-Glo reagent was added into the assay plates using a Flying Reagent Dispenser. After 30 min incubation at room temperature, the luminescence intensity in the plates was measured using a ViewLux plate reader.
# [8] = tested on: estrogen-related receptor alpha (ERRalpha) with PGC-1alpha coactivator, human; experiment: qHTS assay to identify small molecule antagonists of the estrogen related receptor signaling pathway with the pleiotropic PPARgamma coactivator (PGC) (AID 1224821; calls by dose curve;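 further: series mostly up to about 46 µM; lower luminescence signal means antagonism of PGC/ERR signalling; nearly all actives have a fitted effect of over 50% in size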)
# Method in brief: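 Luminescence from One-Glo luciferase reagent (30 min, room temperature) measured after 18 h compound treatment at 37 °C. Cells carry the PGC/ERR reporter and were seeded 6 h prior to dosing.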
# [9] = qHTS assay to identify small molecule agonists of the estrogen related receptor signaling pathway with the pleiotropic PPARgamma coactivator (PGC) (AID 1224823)
# Method in brief: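 Luminescence from One-Glo reagent (30 min, room temperature) was read after 18 h compound treatment at 37 C of PGC/ERR cells plated 6 h beforehand; compounds delivered in DMSO by pin tool.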
# [10] = qHTS assay to identify small molecule antagonists of the estrogen related receptor (ERR) signaling pathway from Tox21 library - cell viability counter screen (AID 1224834); further: nearly all actives have a fitted effect of over 30% in size; further: potency means the concentration at half of the fitted maximal effect
# Method in brief: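 Counter screen run in ERR cells (2,000 cells/well): cells pre-incubated 6 h, then treated with compounds for 17.5 h at 37 C. Fluorescence was read 30 min after CellTiter-Fluor addition.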
smiles,measurement,setting,value
CCC(CO)(CO)CO,Potency,[1],inactive
same,Potency,[2],inactive
same,Potency,[3],inactive
same,Potency,[4],inactive
CNC1CCCN(c2c(F)cc3c(=O)c(C(=O)O)cn(C4CC4)c3c2OC)C1 (centres undefined),Potency,[1],inactive
same,Potency,[2],inactive
same,Potency,[3],inactive
same,Potency,[4],inactive
CC1=CC[C@@H]2C[C@H]1C2(C)C,"activity change, negative = cytotoxicity",[1],-11.8% [at 15.8 µM] (inactive)
same,"activity change, negative = cytotoxicity",[2],-0.147% [at 19 µM] (inactive)
same,"activity, negative = inhibition",[3],70.7% [at 19 µM] (inactive)
Cc1cc(CCC(=O)OCCOCCOCCOC(=O)CCc2cc(C)c(O)c(C(C)(C)C)c2)cc(C(C)(C)C)c1O,Potency,[1],inactive
same,Potency,[2],inactive
same,Potency,[3],inactive
same,Potency,[4],inactive
COc1cc(NS(=O)(=O)c2ccc(N)cc2)nc(C)n1,Potency,[1],inactive
same,Potency,[2],inactive
same,Potency,[3],inactive
same,Potency,[4],inactive
Cc1ccc(N(CC2=NCCN2)c2cccc(O)c2)cc1,Potency,[1],inactive
same,Potency,[2],inactive
same,Potency,[3],inactive
same,Potency,[4],inactive
same,outcome,[5],inactive
O=C(O)CNC(=O)c1ccccc1I,Potency,[1],inactive
same,Potency,[2],inactive
COc1ccc(-c2cc(=S)ss2)cc1,Potency,[1],inactive
same,Potency,[2],inactive
same,Potency,[3],inactive
same,Potency,[4],26.6 µM (active)
CC(=O)N[C@@H](Cc1ccc(O)cc1)C(=O)O,Potency,[1],inactive
same,Potency,[2],inactive
same,Potency,[3],inactive
same,Potency,[4],inactive
COc1ccc(N)c([N+](=O)[O-])c1,Potency,[1],inactive
same,Potency,[2],inactive
same,Potency,[3],inactive
same,Potency,[4],inactive
COc1ccc(C)cc1,Potency,[1],inactive
same,Potency,[2],inactive
same,Potency,[3],inactive
same,Potency,[4],inactive
CCCCCCCCCCCCCOC(=O)CCSCCC(=O)OCCCCCCCCCCCCC,"activity change, negative = cytotoxicity",[1],10.7% [at 15.8 µM] (inactive)
same,"activity change, negative = cytotoxicity",[2],3.2% [at 19 µM] (inactive)
same,"activity, negative = inhibition",[3],-11.1% [at 19 µM] (inactive)
same,Potency,[4],inactive
COC(=O)Nc1nc2ccc(C(=O)C3CC3)cc2[nH]1,Potency,[1],inactive
same,Potency,[2],inactive
same,Potency,[3],inactive
O=C(O)CN1C(=O)c2cccc3cccc(c23)C1=O,Potency,[1],inactive
same,Potency,[2],inactive
COC(OC)OC,Potency,[1],inactive
same,Potency,[2],inactive
same,Potency,[3],inactive
same,Potency,[4],inactive
Nc1nc2ccc(OC(F)(F)F)cc2s1,Potency,[1],inactive
same,Potency,[2],inactive
same,Potency,[3],inactive
same,Potency,[4],9.44 µM (active)
same,outcome,[5],inactive
COc1cc(C(C)=O)ccc1OCCCN1CCC(c2noc3cc(F)ccc23)CC1,Potency,[1],inactive
CC(=O)OC(C)C[N+](C)(C)C (centres undefined),Potency,[1],inactive
same,Potency,[2],inactive
same,Potency,[3],inactive
same,Potency,[4],inactive
same,Potency,[6],inactive
same,outcome,[7],inactive
same,Potency,[8],inactive
same,outcome,[5],inactive
same,outcome,[9],inactive
same,Potency,[10],inactive
CCC(CO)(CO)[N+](=O)[O-],Potency,[1],inactive
same,Potency,[2],inactive
same,Potency,[3],inactive
same,Potency,[4],inactive
O=C(O)CCCc1c[nH]c2ccccc12,Potency,[1],inactive
same,Potency,[2],inactive
CCCCCCCC(=O)OCCCCCC,Potency,[1],inactive
same,Potency,[2],inactive
same,Potency,[3],inactive
same,Potency,[4],inactive
C=C(C)c1ccccc1,Potency,[1],inactive
same,Potency,[2],inactive
same,Potency,[3],inactive
same,Potency,[4],inactive
CCOC(=O)C(C)O (centres undefined),Potency,[1],inactive
same,Potency,[2],inactive
same,Potency,[3],inactive
same,Potency,[4],inactive
CCO[Si](C)(CCCOCC1CO1)OCC (centres undefined),Potency,[1],inactive
same,Potency,[2],inactive
same,Potency,[3],inactive
same,Potency,[4],inactive
same,Potency,[10],inactive
Cc1ccc(S(=O)(=O)NC(=O)NC2CCCCC2)cc1,Potency,[1],inactive
same,Potency,[2],inactive
same,Potency,[3],inactive
same,Potency,[4],inactive
same,Potency,[10],inactive
CC(C)N=C=NC(C)C,Potency,[1],inactive
same,Potency,[2],inactive
same,Potency,[3],inactive
same,Potency,[4],inactive
same,Potency,[10],inactive
COc1ccc(C2C(=O)c3ccccc3C2=O)cc1,Potency,[1],inactive
same,Potency,[2],inactive
same,Potency,[3],inactive
same,Potency,[4],inactive
same,Potency,[10],inactive
CCN(CC)c1cccc(O)c1,Potency,[1],inactive
same,Potency,[2],inactive
same,Potency,[3],inactive
same,Potency,[4],inactive
same,Potency,[10],inactive
Cc1ccc(Cl)cc1N,Potency,[1],inactive
same,Potency,[2],inactive
same,Potency,[3],inactive
same,Potency,[4],inactive
same,Potency,[10],inactive
Nc1ccn([C@H]2CS[C@@H](CO)O2)c(=O)n1,Potency,[1],inactive
same,Potency,[2],inactive
same,Potency,[3],inactive
same,Potency,[4],inactive
same,Potency,[10],inactive
CC(C)OC(=O)c1ccccc1C(=O)OC(C)C,Potency,[1],inactive
same,Potency,[2],inactive
same,Potency,[3],inactive
same,Potency,[4],inactive
same,Potency,[10],inactive
CC(CN(CCN(CC(C)OCCO)CC(C)OCCO)CC(C)OCCO)OCCO (centres undefined),Potency,[1],inactive
same,Potency,[2],inactive
same,Potency,[3],inactive
same,Potency,[4],inactive
same,Potency,[10],inactive
O=C1NC(=O)c2cccc3cccc1c23,Potency,[1],inactive
same,Potency,[2],inactive
same,Potency,[3],inactive
same,Potency,[4],inactive
same,Potency,[10],inactive
O=C(O)CO,Potency,[1],inactive
same,Potency,[2],inactive
same,Potency,[3],inactive
same,Potency,[4],inactive
same,Potency,[10],inactive
CN1C(CSCC(F)(F)F)Nc2cc(Cl)c(S(N)(=O)=O)cc2S1(=O)=O (centres undefined),Potency,[1],inactive
same,Potency,[2],inactive
same,Potency,[3],inactive
same,Potency,[4],inactive
same,Potency,[10],inactive
COc1ccc2nc(S(=O)Cc3ncc(C)c(OC)c3C)[nH]c2c1 (centres undefined),Potency,[1],inactive
same,Potency,[2],inactive
same,Potency,[3],inactive
same,Potency,[4],67.8 µM (active)
same,Potency,[10],53.8 µM (active) and inactive
COC(CC(C)CCCC(C)(C)O)OC (centres undefined),Potency,[1],inactive
same,Potency,[2],inactive
same,Potency,[3],inactive
same,Potency,[4],inactive
same,Potency,[10],inactive
